Laboratory results taken from PubChem BioAssay AID743314 (Broad Institute, 2014).
Potency and affinity values are given separately. Records with an inconclusive call do not appear. Activity calls are given as the source filed them.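 Rule for the calls: active = fitted half-maximal concentration no higher than twice the top tested dose, in every repeat run; inconclusive = repeat runs disagree, poor fit, or flat partial inhibition; inactive = the rest.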

These compounds were tested against Endoplasmic reticulum aminopeptidase 1 (Homo sapiens) (UniProt Q9NZ08) (assay: ERAP1 aminopeptidase inhibitors, dose response, biochemical, cherry-pick, set 2, plate reader (AID 743314;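 note: 0% = neutral control wells and -100% = L-leucinethiol positive control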)). Details: Recombinant ERAP1, Leu-AMC fluorescence, 60 min; series mostly up to 11 µM; activity change, negative = inhibition: at the top concentration.
Sequence of Endoplasmic reticulum aminopeptidase 1 (Homo sapiens) (Q9NZ08 whole entry, looked up): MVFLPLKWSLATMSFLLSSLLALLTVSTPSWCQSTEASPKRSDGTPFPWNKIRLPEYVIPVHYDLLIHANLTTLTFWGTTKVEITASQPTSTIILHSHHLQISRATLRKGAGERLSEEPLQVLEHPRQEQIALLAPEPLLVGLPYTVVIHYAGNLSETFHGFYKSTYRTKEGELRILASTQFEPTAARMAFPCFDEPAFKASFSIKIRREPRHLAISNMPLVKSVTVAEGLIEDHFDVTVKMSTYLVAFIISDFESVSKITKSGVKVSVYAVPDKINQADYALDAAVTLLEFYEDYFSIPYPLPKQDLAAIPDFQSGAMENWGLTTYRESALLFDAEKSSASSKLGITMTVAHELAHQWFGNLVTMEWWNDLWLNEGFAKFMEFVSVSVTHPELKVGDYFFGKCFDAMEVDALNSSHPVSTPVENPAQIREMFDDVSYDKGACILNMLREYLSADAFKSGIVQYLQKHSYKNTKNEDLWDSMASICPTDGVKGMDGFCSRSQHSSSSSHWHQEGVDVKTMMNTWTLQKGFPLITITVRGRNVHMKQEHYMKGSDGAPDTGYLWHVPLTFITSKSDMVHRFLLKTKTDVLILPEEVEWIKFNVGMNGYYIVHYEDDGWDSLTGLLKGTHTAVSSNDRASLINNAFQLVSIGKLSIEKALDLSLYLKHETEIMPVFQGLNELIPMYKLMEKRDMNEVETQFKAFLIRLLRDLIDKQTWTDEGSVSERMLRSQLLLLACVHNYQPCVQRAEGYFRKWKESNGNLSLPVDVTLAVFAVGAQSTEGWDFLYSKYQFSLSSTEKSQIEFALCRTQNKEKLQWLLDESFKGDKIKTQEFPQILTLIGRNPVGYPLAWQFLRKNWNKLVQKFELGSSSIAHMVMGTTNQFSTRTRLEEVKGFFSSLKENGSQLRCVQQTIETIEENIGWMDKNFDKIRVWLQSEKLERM

Activity change, negative = inhibition, inactive:
COc1ccccc1OCCNC(=O)C1CCCCC1 1.14%
CCn1c(SCC(=O)NCc2ccccc2)nnc1C(CO)NC(=O)c1ccccc1 (stereo not given) -14.3%
O=C(O)c1ccc(N2N=C(c3ccccc3)CC2c2ccccc2)cc1 (stereo not given) -7.44% [at 2.6 µM]
CCOC(=O)c1c(NC(=O)COC(=O)CCNS(=O)(=O)c2ccccc2)sc(C(=O)NC)c1C -4.58%
CCCN1[C@@H]2c3ccc(-c4cccnc4)c(=O)n3C[C@H]1[C@H](CO)[C@H]2C(=O)NCCc1cn(C)cn1 38.1%
CC(=O)N(C)C[C@H]1Oc2cc(C#CC(C)C)ccc2S(=O)(=O)N([C@@H](C)CO)C[C@H]1C 37.2%
O=c1oc2cc(O)ccc2cc1-c1nc2ccccc2o1 27.1%
CC(=O)Oc1ccc(-c2cc3c(OC(C)=O)cc(OC(C)=O)cc3oc2=O)cc1 13.7% [at 2.6 µM]
O=C(CSc1nnc2ccc(-c3ccc(F)cc3)nn12)N1CCCC1 1.64%
Cc1nc2ccc(NC(=O)c3ccc(=O)[nH]c3)cc2s1 -4.05%
O=C(Nc1ccc(C(F)(F)F)cc1)N1[C@@H]2CNC[C@H]1C2c1ccc(-c2ccncc2)cc1 (stereo not given in full) 42.7%
COc1ccc(C(=O)NCc2nnc(SCCOc3ccccc3)n2C)cc1 -13.3%
C[C@@H]1CN([C@@H](C)CO)C(=O)Cc2cc(NC(=O)Nc3cccc4ccccc34)ccc2O[C@H]1CN(C)Cc1ccc(C(=O)O)cc1 17.1%
Cc1ccc(NC(=O)C2CCN(C(=O)c3cccs3)CC2)c(C)c1 -4.73%
C[C@H](CO)N1C[C@H](C)[C@@H](CN(C)S(=O)(=O)c2ccccc2)Oc2ccc(NC(=O)CCN3CCOCC3)cc2C1=O 17.7%
